Data on six compounds can be found in PubChem BioAssay (EPA / NIEHS).

Activity calls are given as the source filed them. The calls were made as follows: active = hit-call score of the fitted dose curve at least 0.9, where 1 is the maximum; inactive = score below 0.9.

A short description of assay [1]: APR_HepG2_NuclearSize_24hr: Apredica 24-hour HepG2 Assay for Nuclear Size (AID 2282907). To be noted: high-content imaging, actives raise or lower the signal. An outline of the steps: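 Compounds in DMSO (final 0.5%) were added to human HepG2 hepatoma cells at ten concentrations up to 200 uM for 24 hr. Fixed nuclei were stained with Hoechst 33342, and nuclear diameter was quantified from automated images.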

Assay [2] is described as follows: APR_HepG2_CellLoss_24hr: Apredica 24-hour HepG2 Assay for Cell Loss (AID 2282908). As to conditions: high-content imaging. The method, boiled down:
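Cell number is quantified by fluorescence imaging of Hoechst 33342-stained nuclei following dosing at 0.39–200 uM in 0.5% DMSO. Curves are fitted in both directions from the DMSO baseline.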

A short description of assay [3]: APR_HepG2_MitoticArrest_24hr: Apredica 24-hour HepG2 Assay for Mitotic Arrest (AID 2282910). As to conditions: high-content imaging, actives raise or lower the signal. The method, boiled down: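 HepG2 cells, 24 h exposure at 0.39-200 uM (10 concentrations, duplicate, 0.5% DMSO). Fixed, stained for phospho-histone H3 with Hoechst; imaged by high-content microscopy, bidirectional fit versus DMSO.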

The nature of assay [4]: APR_HepG2_MitoMembPot_24hr: Apredica 24-hour HepG2 Assay for Mitochondrial Membrane Potential (AID 2282911). As to conditions: imaging, actives raise or lower the signal. An outline of the steps: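 HepG2 human liver cells were exposed 24 hr to compounds at 0.39–200 uM (final DMSO 0.5% v/v) in duplicate. MitoTracker Red CMXRos (250 nM, 30 min) was loaded before formaldehyde fixation; fluorescence was imaged by ArrayScan HCS and fitted bidirectionally versus DMSO.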

Assay [5] in a line: APR_HepG2_MitoMass_24hr: Apredica 24-hour HepG2 Assay for Mitochondrial Mass (AID 2282912). To be noted: high-content imaging, actives raise or lower the signal. The method, boiled down:
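The liver line HepG2 was dosed in duplicate across a 0.39–200 uM series, with final DMSO held at 0.5% v/v, and harvested at 24 hr. High-content imaging measured mitochondrial dye staining.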

Assay [6] in a line: APR_HepG2_p53Act_24hr: Apredica 24-hour HepG2 Assay for p53 Activation (AID 2282913).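 Also: p53 protein immunofluorescence averaged per cell in HepG2 with Hoechst nuclei.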 As to conditions: high-content imaging, actives raise or lower the signal. An outline of the steps:
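HepG2 cells exposed 24 hr to compounds at 0.39–200 uM (10 concentrations, duplicate), final DMSO 0.5% v/v. After formaldehyde fixation and Triton permeabilization, p53 was immunolabeled (sheep anti-p53, Cy5 secondary) with Hoechst 33342 nuclear counterstain, then imaged by high-content fluorescence microscopy.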

Assay [7] is described as follows: APR_HepG2_CellCycleArrest_72hr: Apredica 72-hour HepG2 Assay for Cell Cycle Arrest (AID 2282914). To be noted: high-content imaging, actives raise or lower the signal. The method, boiled down:
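HepG2 cells were exposed to compounds at 0.39–200 uM (0.5% v/v DMSO final, duplicates) for 72 hr, fixed in 3.7% formaldehyde, permeabilized and stained with Hoechst 33342. Nuclear DNA content was quantified by high-content imaging; gain or loss of signal was fitted bidirectionally against DMSO.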

Assay [8] can be described thus: APR_HepG2_CellLoss_72hr: Apredica 72-hour HepG2 Assay for Cell Loss (AID 2282915). To be noted: high-content imaging. The method, boiled down:
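HepG2 cells exposed 72 h to compound at 0.39–200 uM (10 concentrations, duplicate) in 0.5% DMSO. Fixed with 3.7% formaldehyde and Hoechst 33342-stained. Imaged at 20x; nuclear count gives cell number, fitted bidirectionally versus DMSO.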

The nature of assay [9]: APR_HepG2_P-H2AX_72hr: Apredica 72-hour HepG2 Assay for H2AX Phosphorylation (AID 2282916).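 Also: phospho-histone H2A.x immunostain intensity per cell marking DNA damage.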 To be noted: imaging, actives raise or lower the signal. The method, boiled down:
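Following 72 hr treatment with 0.39–200 uM compound, HepG2 cells were formaldehyde-fixed, permeabilized and stained for phospho-H2A.x; signal was measured by high-content imaging and fitted bidirectionally against DMSO controls.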

Assay [10] is described as follows: APR_HepG2_MitoMembPot_72hr: Apredica 72-hour HepG2 Assay for Mitochondrial Membrane Potential (AID 2282917). As to conditions: imaging, actives raise or lower the signal. An outline of the steps: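 HepG2 cells dosed 72 hr with compound at 0.39–200 uM in duplicate, 0.5% v/v DMSO final. Mitochondria stained with 250 nM MitoTracker Red CMXRos for 30 min before formaldehyde fixation, imaged by high-content fluorescence; bidirectional fit versus DMSO.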

Assay [11] in a line: APR_HepG2_MitoticArrest_72hr: Apredica 72-hour HepG2 Assay for Mitotic Arrest (AID 2282918). As to conditions: high-content imaging, actives raise or lower the signal. The method, boiled down: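 HepG2 cells were exposed for 72 hr to compound at 0.39–200 uM (10 concentrations, duplicate) in 0.5% v/v DMSO, fixed in 3.7% formaldehyde, immunostained for phospho-histone H3 with Hoechst 33342 and imaged by high-content fluorescence; bidirectional fits versus DMSO.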

The nature of assay [12]: APR_HepG2_MicrotubuleCSK_72hr: Apredica 72-hour HepG2 Assay for Microtubule CSK Stabilty (AID 2282919). To be noted: HepG2 microtubule cytoskeleton, high-content imaging, actives raise or lower the signal. An outline of the steps:
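HepG2 cells were exposed 72 hr to compound at 0.39–200 uM in duplicate (0.5% DMSO final), then fixed and permeabilized. Alpha-tubulin immunofluorescence was imaged by high-content microscopy, with bidirectional fitting against DMSO and taxol as positive control.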

Assay [13] can be described thus: APR_HepG2_P-H2AX_24hr: Apredica 24-hour HepG2 Assay for H2AX Phosphorylation (AID 2282920). To be noted: high-content imaging, actives raise or lower the signal. The method, boiled down:
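HepG2 human liver cells were exposed for 24 hr to compounds at 0.39–200 uM in duplicate, with 0.5% v/v DMSO final. Fixed cells were immunostained for phospho-histone H2A.x plus Hoechst 33342, imaged by HCS fluorescence, and fitted bidirectionally against DMSO.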

Assay [14] is described as follows: APR_HepG2_StressKinase_72hr: Apredica 72-hour HepG2 Assay for Stress Kinase (AID 2282921). To be noted: HepG2 stress kinase (phospho-c-Jun) imaging, actives raise or lower the signal. The method, boiled down: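 Fluorescence intensity of Cy3-tagged anti-phospho-c-Jun antibody, quantified per cell from Hoechst-defined nuclei across six images per well, served as the read-out following 72 h exposure (0.39–200 uM, 0.5% v/v DMSO).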

Assay [15] can be described thus: APR_HepG2_p53Act_72hr: Apredica 72-hour HepG2 Assay for p53 Activation (AID 2282923).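 Also: average cellular p53 protein immunofluorescence intensity in HepG2 cells.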 To be noted: high-content imaging, actives raise or lower the signal. An outline of the steps:
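HepG2 monolayers receive test compounds in duplicate at ten concentrations (0.39 through 200 uM) for 72 hr. They are then formaldehyde-fixed, antibody-labelled for p53, Hoechst-stained and imaged, with activity fitted bidirectionally versus DMSO.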

Assay [16] in a line: APR_HepG2_NuclearSize_72hr: Apredica 72-hour HepG2 Assay for Nuclear Size (AID 2282925). To be noted: high-content imaging, actives raise or lower the signal. An outline of the steps:
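HepG2 cells dosed 72 h at 0.39–200 uM (10 concentrations, duplicate) in 0.5% v/v DMSO final. Fixed, Hoechst 33342-stained nuclei imaged; nuclear diameter measured by automated image analysis. Bidirectional fit versus DMSO.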

Assay [17] in a line: APR_HepG2_StressKinase_24hr: Apredica 24-hour HepG2 Assay for Stress Kinase (AID 2282922). To be noted: HepG2 stress kinase (phospho-c-Jun) imaging, actives raise or lower the signal. An outline of the steps: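 HepG2 cells exposed 24 h to 0.39–200 uM compound in duplicate (0.5% v/v DMSO final). Cells fixed in 3.7% formaldehyde, permeabilized and immunostained for phospho-c-Jun; read by high-content fluorescence imaging, fitted bidirectionally against DMSO.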

Assay [18] is described as follows: APR_HepG2_MicrotubuleCSK_24hr: Apredica 24-hour HepG2 Assay for Microtubule CSK Stabilty (AID 2282909). To be noted: HepG2 microtubule cytoskeleton imaging, actives raise or lower the signal. The method, boiled down:
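Steps: dose HepG2 for 24 h (0.39–200 uM, 0.5% DMSO); fix 30 min in 3.7% formaldehyde at room temperature; permeabilize; stain alpha-tubulin 60 min; image microtubule cytoskeleton at 20x. Signal change fitted in both directions relative to DMSO.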

A short description of assay [19]: APR_HepG2_StressKinase_1hr: Apredica 1-hour HepG2 Assay for Stress Kinase (AID 2282906). As to conditions: HepG2 stress kinase (phospho-c-Jun) imaging, actives raise or lower the signal. An outline of the steps: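 HepG2 cells dosed 0.39-200 uM (0.5% DMSO) for 1 h, then formaldehyde-fixed. Stress kinase read by phospho-c-Jun immunofluorescence using high-content imaging; bidirectional fit vs DMSO.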

Assay [20] in a line: APR_HepG2_MitoMass_72hr: Apredica 72-hour HepG2 Assay for Mitochondrial Mass (AID 2282924).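 Also: MitoTracker Red CMXRos stain intensity per cell imaged as mitochondrial mass.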 To be noted: high-content imaging, actives raise or lower the signal. The method, boiled down:
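HepG2 cells dosed 72 hr at 0.39–200 uM (0.5% DMSO), in duplicate. MitoTracker Red CMXRos 250 nM loaded 30 min before formaldehyde fixation; high-content fluorescence imaging, bidirectional fit versus DMSO.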

Regarding `CCSC(=O)N(CC(C)C)CC(C)C`, the compound was called inactive in assay [1], in assay [2], in assay [3], in assay [4], in assay [5] and in [6]. The result in assay [7], in assay [8], in assay [9], in assay [10], in [11] and in [12] was inactive. Further, the compound was classed as inactive in assay [13], in assay [14], in assay [15] and in assay [16].
As for `CSC(=O)c1cccc2nnsc12`, the call in assay [1], in assay [2], in assay [3], in assay [4], in [5] and in assay [6] was inactive. The compound was called inactive in assay [7], in assay [8], in assay [9], in assay [10], in assay [11] and in assay [12]. Besides, the compound was called inactive in assay [13], in assay [14], in [17] and in [16].
Turning to `CCCCC(CC)COC(=O)c1ccccc1C(=O)O` (configuration not stated), the compound was called inactive in assay [1], in assay [2], in assay [18], in assay [3], in [4] and in assay [5]. In addition, the compound was called inactive in [6], in assay [7], in assay [8], in [9], in assay [10] and in assay [11]. Besides, the compound was called inactive in assay [12], in assay [13], in assay [14] and in assay [16].
With `COC(=O)c1ccc(CNS(C)(=O)=O)cc1S(=O)(=O)NC(=O)Nc1nc(OC)cc(OC)n1`, the outcome in [19], in [1], in assay [2], in assay [18], in assay [3] and in assay [4] was inactive. Besides, the compound was classed as inactive in [5], in assay [6], in assay [8], in assay [9], in assay [10] and in assay [11]. Also, the call in assay [12], in [13], in assay [14], in assay [20] and in assay [16] was inactive.
For the compound `S=C([S-])NCCNC(=S)[S-].[Mn+2]`, the result in assay [1], in assay [2], in assay [18], in assay [3], in assay [4] and in [5] was inactive. The compound was called inactive in [9], in [10], in assay [11], in assay [13], in assay [14] and in assay [16]. For the same compound, the AC50 in [7] was 82.9 µM (active); in assay [8], 11.5 µM (active); in assay [12], 103 µM (active); in assay [20] it was 166 µM (active).
With `C[C@]12CC[C@@H]3c4ccc(O)cc4C[C@@H](CCCCCCCCCS(=O)CCCC(F)(F)C(F)(F)F)[C@H]3[C@@H]1CC[C@@H]2O` (some centres not stated), the compound was called inactive in assay [1], in assay [2], in assay [18], in [3], in [4] and in [5]. In addition, the outcome in assay [6], in [8], in assay [9], in assay [11], in [12] and in assay [13] was inactive. Also, the outcome in assay [14], in assay [20] and in assay [16] was inactive. Besides, the half-maximal activity concentration (AC50) in [10] is 22 µM (active).

As a reminder, the AC50 is the concentration at which the activity in the assay is half-maximal.
